# According to PMC7862700, “An all-to-all approach to the identification of sequence-specific readers for epigenetic DNA modifications on cytosine”:
# Tests used:
# Assay in all cases: DAPPL (digital affinity profiling via proximity ligation, sequencing); 10 mM Tris-HCl pH 7.5, 50 mM NaCl, 1 mM DTT, 4% glycerol, room temperature, 30 min; GST-TFs on glutathione beads, 16-mer random dsDNA library, 0.1% formaldehyde crosslink after washing; high values mean tight binding
# Settings in all cases: protein: recombinant; tags: N-terminal GST; dsDNA, one strand shown
# FLI1 = biological target: T1, FLI1 (Homo sapiens, UniProt Q01543 1-452)
# T1 sequence: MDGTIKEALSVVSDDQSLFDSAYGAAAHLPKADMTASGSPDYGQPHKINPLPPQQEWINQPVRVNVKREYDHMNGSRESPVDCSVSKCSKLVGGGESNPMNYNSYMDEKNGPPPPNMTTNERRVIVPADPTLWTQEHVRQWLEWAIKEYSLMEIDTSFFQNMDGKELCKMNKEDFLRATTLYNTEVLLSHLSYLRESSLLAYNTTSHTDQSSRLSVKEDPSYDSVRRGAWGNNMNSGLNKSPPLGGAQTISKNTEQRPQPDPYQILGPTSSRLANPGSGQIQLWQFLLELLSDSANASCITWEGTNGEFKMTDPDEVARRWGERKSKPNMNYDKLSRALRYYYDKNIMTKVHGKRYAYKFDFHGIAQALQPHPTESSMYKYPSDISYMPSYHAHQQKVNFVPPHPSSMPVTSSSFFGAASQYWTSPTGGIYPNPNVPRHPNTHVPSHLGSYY
# In short: (§1)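 Pools were built from human transcription factors expressed in yeast as GST fusions, captured on glutathione beads and DNA-barcoded, along with a tag-only sample. Incubation with 200 nmole of a 16-mer random double-stranded DNA library lasted 30 min at room temperature in Tris/NaCl/DTT/glycerol buffer, and was followed by washing, 0.1% formaldehyde crosslinking, proximity ligation, PCR amplification and Illumina NextSeq500 sequencing. Binding signal is the quotient of each hexamer's read frequency for a factor and its frequency for the tag-only sample.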
# ELK1 = biological target: T2, ELK1 (Homo sapiens, UniProt P19419 1-428)
# T2 sequence: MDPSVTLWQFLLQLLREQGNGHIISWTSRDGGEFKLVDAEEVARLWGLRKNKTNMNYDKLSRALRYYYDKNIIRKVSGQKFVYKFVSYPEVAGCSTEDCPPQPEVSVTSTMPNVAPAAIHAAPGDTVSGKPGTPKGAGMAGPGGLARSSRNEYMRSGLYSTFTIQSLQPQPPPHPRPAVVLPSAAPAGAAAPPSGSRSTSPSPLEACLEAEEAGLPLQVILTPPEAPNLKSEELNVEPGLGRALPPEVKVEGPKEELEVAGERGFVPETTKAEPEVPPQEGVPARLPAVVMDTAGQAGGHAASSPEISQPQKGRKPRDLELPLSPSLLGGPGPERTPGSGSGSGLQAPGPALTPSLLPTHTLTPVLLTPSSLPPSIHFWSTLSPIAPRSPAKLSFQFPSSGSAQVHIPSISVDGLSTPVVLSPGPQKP
# In short: as §1
# GABPA = biological target: T3, GABPA (Homo sapiens, UniProt Q06546 1-454)
# T3 sequence: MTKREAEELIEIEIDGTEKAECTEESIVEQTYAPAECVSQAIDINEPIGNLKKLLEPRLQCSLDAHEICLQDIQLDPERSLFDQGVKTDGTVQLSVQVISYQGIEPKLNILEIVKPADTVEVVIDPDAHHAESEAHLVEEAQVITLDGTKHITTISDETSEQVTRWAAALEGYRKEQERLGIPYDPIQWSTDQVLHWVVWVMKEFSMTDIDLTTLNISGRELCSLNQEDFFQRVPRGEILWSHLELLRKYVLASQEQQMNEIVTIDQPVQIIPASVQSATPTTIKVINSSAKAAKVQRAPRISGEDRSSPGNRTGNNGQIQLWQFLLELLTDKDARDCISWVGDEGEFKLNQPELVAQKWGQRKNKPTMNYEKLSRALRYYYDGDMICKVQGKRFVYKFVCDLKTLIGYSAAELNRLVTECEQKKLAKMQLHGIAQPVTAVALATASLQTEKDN
# In short: as §1
# ERG = biological target: T4, ERG (Homo sapiens, UniProt P11308 1-479)
# T4 sequence: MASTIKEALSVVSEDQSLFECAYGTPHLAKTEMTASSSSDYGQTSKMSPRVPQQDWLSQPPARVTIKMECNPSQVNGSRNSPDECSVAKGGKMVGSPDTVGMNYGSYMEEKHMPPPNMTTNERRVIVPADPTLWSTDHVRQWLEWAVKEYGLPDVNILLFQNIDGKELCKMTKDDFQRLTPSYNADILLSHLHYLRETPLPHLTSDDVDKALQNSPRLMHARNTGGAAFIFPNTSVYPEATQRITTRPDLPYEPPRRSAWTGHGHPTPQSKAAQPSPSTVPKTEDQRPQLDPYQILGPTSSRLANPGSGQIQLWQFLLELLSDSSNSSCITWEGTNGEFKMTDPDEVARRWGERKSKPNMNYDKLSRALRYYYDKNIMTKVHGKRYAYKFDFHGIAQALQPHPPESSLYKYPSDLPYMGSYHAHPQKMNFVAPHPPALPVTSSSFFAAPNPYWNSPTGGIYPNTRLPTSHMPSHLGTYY
# In short: as §1
# ELF1 = ELF1 (Homo sapiens, UniProt P32519 1-619)
# ELF1, sequence (P32519 whole entry): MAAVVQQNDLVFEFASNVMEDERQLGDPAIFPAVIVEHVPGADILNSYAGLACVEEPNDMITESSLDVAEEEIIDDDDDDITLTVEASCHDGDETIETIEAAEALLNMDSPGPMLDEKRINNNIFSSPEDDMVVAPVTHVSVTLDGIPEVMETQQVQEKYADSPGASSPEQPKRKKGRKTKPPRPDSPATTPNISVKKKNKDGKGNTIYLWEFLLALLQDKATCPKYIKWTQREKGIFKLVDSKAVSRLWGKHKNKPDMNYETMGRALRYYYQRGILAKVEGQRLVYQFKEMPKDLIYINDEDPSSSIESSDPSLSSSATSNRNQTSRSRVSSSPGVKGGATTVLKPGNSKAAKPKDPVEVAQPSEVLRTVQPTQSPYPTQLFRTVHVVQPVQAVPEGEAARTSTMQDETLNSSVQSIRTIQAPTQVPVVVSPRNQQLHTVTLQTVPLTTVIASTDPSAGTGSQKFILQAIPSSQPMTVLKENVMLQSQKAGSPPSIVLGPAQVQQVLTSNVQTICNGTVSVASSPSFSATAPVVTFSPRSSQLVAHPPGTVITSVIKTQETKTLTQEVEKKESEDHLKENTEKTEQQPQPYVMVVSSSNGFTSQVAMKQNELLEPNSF
# In short: as §1
# EHF = biological target: T5, EHF (Homo sapiens, UniProt Q9NZC4 1-300)
# T5 sequence: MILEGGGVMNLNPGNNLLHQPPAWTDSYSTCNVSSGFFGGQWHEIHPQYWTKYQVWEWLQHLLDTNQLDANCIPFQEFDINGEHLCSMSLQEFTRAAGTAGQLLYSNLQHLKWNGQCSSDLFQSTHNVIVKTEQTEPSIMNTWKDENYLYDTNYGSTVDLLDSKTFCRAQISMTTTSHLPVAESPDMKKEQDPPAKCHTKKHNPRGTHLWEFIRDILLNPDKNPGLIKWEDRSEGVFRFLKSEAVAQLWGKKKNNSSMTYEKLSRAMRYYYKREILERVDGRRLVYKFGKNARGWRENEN
# In short: as §1
# SPI1 = SPI1 (Homo sapiens, UniProt P17947 1-270)
# In short: as §1
# SPIB = SPIB (Homo sapiens, UniProt Q01892 1-262)
# SPIB, sequence (Q01892 whole entry): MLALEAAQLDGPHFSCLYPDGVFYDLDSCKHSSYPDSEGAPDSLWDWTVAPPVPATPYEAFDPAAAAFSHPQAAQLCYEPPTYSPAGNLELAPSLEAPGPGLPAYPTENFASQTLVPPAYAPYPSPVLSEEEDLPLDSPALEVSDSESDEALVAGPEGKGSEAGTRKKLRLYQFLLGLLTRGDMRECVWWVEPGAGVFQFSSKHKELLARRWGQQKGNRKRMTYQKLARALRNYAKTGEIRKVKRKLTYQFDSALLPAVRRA
# In short: as §1
# ELK3 = biological target: T6, ELK3 (Homo sapiens, UniProt P41970 1-407)
# T6 sequence: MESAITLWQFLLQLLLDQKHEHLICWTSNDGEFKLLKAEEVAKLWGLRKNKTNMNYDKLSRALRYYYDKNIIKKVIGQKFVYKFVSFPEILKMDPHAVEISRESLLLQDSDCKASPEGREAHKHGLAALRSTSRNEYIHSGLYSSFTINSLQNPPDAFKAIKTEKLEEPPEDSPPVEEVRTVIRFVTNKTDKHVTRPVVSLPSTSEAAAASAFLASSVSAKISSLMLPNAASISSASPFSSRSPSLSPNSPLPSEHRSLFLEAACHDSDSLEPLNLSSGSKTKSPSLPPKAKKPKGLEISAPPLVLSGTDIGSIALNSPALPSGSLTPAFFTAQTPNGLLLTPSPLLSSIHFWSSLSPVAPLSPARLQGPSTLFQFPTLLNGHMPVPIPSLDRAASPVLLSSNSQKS
# In short: as §1
# FEV = biological target: T7, FEV (Homo sapiens, UniProt Q99581 1-238)
# T7 sequence: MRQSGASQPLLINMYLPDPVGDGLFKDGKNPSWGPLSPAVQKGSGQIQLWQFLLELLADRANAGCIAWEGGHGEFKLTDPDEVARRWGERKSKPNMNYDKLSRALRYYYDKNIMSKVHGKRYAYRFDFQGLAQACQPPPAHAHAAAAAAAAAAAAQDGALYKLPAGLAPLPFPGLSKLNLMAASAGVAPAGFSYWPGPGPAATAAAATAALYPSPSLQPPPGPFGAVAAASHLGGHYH
# In short: as §1
# ETV5 = ETV5 (Homo sapiens, UniProt P41161 1-510)
# ETV5, sequence (P41161 whole entry): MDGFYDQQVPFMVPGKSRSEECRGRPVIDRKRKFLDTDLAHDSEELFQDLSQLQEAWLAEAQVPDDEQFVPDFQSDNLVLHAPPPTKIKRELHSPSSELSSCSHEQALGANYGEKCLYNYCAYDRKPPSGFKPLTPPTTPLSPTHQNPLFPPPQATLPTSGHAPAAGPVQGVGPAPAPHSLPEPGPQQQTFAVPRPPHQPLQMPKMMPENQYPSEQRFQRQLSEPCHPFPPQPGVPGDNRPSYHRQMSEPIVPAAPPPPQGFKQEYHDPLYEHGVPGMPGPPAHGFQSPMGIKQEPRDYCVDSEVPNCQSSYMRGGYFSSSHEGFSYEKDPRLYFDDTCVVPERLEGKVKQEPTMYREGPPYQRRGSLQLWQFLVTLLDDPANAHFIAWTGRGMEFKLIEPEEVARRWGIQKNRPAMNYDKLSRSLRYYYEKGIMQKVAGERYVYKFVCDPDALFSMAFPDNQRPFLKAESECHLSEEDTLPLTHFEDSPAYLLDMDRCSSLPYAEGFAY
# In short: as §1
# SPIC = biological target: T8, SPIC (Homo sapiens, UniProt Q8N5J4 1-248)
# T8 sequence: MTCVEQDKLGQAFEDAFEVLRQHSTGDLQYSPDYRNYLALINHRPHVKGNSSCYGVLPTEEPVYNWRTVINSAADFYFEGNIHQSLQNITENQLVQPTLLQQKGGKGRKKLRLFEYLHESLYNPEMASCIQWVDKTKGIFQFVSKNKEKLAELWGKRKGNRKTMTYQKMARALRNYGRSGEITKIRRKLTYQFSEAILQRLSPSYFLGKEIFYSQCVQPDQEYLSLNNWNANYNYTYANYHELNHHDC
# In short: as §1
# ELF4 = ELF4 (Homo sapiens, UniProt Q99607 1-663)
# ELF4, sequence (Q99607 whole entry): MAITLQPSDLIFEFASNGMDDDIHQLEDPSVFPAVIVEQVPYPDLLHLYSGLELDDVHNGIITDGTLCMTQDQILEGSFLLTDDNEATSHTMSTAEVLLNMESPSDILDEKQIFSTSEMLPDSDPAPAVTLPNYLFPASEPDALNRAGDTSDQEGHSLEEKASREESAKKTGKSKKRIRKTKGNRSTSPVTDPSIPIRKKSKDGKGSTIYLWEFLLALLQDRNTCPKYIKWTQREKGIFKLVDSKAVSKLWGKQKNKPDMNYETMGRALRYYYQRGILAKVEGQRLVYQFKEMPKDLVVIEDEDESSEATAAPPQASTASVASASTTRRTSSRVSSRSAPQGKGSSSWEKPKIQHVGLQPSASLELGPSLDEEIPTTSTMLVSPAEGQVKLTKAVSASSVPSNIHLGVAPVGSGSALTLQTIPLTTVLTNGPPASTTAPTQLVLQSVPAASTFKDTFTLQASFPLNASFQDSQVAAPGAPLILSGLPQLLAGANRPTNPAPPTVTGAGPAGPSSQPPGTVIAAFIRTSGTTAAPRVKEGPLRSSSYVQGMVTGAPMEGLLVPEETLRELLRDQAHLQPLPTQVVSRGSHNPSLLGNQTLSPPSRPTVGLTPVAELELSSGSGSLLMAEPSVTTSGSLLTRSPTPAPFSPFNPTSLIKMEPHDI
# In short: as §1
# ELK4 = biological target: T9, ELK4 (Homo sapiens, UniProt P28324-2 1-405)
# T9 sequence: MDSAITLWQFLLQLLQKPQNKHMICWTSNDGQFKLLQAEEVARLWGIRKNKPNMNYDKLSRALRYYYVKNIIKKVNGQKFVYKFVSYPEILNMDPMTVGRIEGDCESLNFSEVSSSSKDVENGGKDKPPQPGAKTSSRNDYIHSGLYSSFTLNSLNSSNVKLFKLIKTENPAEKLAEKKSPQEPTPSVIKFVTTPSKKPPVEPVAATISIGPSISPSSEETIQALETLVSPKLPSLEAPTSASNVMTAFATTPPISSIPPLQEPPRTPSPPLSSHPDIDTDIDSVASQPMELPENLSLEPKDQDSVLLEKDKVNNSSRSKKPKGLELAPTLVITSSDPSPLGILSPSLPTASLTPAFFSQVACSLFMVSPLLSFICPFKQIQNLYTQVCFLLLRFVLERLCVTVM
# In short: as §1
# ETV2 = biological target: T10, ETV2 (Homo sapiens, UniProt O00321 1-342)
# T10 sequence: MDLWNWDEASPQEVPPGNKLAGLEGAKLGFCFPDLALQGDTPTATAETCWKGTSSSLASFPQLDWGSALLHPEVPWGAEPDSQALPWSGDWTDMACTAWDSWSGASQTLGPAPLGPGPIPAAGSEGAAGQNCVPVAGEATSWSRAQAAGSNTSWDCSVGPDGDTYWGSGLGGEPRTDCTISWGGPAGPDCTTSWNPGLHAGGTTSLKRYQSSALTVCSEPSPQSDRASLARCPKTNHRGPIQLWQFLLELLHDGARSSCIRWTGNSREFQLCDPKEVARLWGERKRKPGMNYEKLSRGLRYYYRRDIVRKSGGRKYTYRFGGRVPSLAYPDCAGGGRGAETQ
# In short: as §1
# ELF3 = biological target: T11, ELF3 (Homo sapiens, UniProt P78545 1-371)
# T11 sequence: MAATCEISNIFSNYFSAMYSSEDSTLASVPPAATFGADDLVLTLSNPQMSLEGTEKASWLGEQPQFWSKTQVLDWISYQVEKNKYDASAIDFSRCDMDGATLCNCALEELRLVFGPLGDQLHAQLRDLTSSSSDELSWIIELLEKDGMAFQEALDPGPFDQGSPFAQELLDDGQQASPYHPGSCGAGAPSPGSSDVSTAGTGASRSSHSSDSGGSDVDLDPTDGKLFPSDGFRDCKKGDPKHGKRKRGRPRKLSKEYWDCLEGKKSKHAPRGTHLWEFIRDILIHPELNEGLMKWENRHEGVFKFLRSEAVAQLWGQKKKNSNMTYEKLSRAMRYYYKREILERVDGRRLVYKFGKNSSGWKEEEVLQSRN
# In short: as §1
# ETV1 = ETV1 (Homo sapiens, UniProt P50549 1-477)
# ETV1, sequence (P50549 whole entry): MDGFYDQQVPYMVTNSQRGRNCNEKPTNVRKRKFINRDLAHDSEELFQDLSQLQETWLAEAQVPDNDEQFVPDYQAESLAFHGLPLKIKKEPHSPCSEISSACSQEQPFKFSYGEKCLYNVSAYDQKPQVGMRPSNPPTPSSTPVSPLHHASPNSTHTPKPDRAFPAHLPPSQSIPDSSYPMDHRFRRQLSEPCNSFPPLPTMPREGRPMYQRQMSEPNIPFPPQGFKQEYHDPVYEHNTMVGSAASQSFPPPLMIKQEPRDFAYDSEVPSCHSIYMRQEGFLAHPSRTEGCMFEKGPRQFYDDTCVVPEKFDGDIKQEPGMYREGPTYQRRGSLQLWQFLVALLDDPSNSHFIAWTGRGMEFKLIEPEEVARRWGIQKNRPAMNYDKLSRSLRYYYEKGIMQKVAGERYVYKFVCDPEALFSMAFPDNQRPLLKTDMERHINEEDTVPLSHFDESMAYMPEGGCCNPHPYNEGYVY
# In short: as §1
Sequence,binding signal (FLI1),binding signal (ELK1),binding signal (GABPA),binding signal (ERG),binding signal (ELF1),binding signal (EHF),binding signal (SPI1),binding signal (SPIB),binding signal (ELK3),binding signal (FEV),binding signal (ETV5),binding signal (SPIC),binding signal (ELF4),binding signal (ELK4),binding signal (ETV2),binding signal (ELF3),binding signal (ETV1)
CCCACC,"1.17 fold enrichment (6-mer frequency, TF over GST control)","1.26 fold enrichment (6-mer frequency, TF over GST control)","1.11 fold enrichment (6-mer frequency, TF over GST control)","1.15 fold enrichment (6-mer frequency, TF over GST control)","1.15 fold enrichment (6-mer frequency, TF over GST control)","1.2 fold enrichment (6-mer frequency, TF over GST control)","1.18 fold enrichment (6-mer frequency, TF over GST control)","1.13 fold enrichment (6-mer frequency, TF over GST control)","1.16 fold enrichment (6-mer frequency, TF over GST control)","1.17 fold enrichment (6-mer frequency, TF over GST control)","1.16 fold enrichment (6-mer frequency, TF over GST control)","1.21 fold enrichment (6-mer frequency, TF over GST control)","1.19 fold enrichment (6-mer frequency, TF over GST control)","1.26 fold enrichment (6-mer frequency, TF over GST control)","1.15 fold enrichment (6-mer frequency, TF over GST control)","1.41 fold enrichment (6-mer frequency, TF over GST control)","1.14 fold enrichment (6-mer frequency, TF over GST control)"
GCGCCT,"1.09 fold enrichment (6-mer frequency, TF over GST control)","1.19 fold enrichment (6-mer frequency, TF over GST control)","1.11 fold enrichment (6-mer frequency, TF over GST control)","1.04 fold enrichment (6-mer frequency, TF over GST control)","1.1 fold enrichment (6-mer frequency, TF over GST control)","1.05 fold enrichment (6-mer frequency, TF over GST control)","1.12 fold enrichment (6-mer frequency, TF over GST control)","1.16 fold enrichment (6-mer frequency, TF over GST control)","1.05 fold enrichment (6-mer frequency, TF over GST control)","1.13 fold enrichment (6-mer frequency, TF over GST control)","1.07 fold enrichment (6-mer frequency, TF over GST control)","1 fold enrichment (6-mer frequency, TF over GST control)","1.07 fold enrichment (6-mer frequency, TF over GST control)","1.28 fold enrichment (6-mer frequency, TF over GST control)","1.13 fold enrichment (6-mer frequency, TF over GST control)","1.11 fold enrichment (6-mer frequency, TF over GST control)","1.17 fold enrichment (6-mer frequency, TF over GST control)"
